Here are results for 40 compounds from PubChem BioAssay (EPA / NIEHS).

SMILES strings stand for the structures. Calls of active or inactive are those of the source. The calls were made as follows: active = hit-call score of the fitted dose curve at least 0.9, where 1 is the maximum; inactive = score below 0.9.

This experiment in a line: ATG_GRE_CIS: Attagene CIS-FACTORIAL HepG2 Assay for human Glucocorticoid Response Elements (GRE) (AID 2282947). The following applies: HepG2 GRE cis-reporter, Attagene multiplex mRNA; actives raise or lower the signal. The protocol: ATG_CIS is a cell-based, multiplexed-readout assay that uses HepG2, a human liver cell line, with measurements taken at 24 hours after chemical dosing in a 24-well plate.ATG_GRE_CIS is one of 52 assay component(s) measured or calculated from the ATG_CIS assay. It is designed to make measurements of mRNA induction, a form of inducible reporter, as detected with fluorescence intensity signals by Reverse transcription polymerase chain reaction (RT-PCR) and Capillary electrophoresis technology.Data from the assay component ATG_GRE_CIS was analyzed into 1 assay endpoint. This assay endpoint, ATG_GRE_CIS, was analyzed with bidirectional fitting relative to DMSO as the negative control and baseline of activity. Using a type of inducible reporter, measures of mRNA for gain or loss-of-signal activity can be used to understand the reporter gene at the transcription factor-level as they relate to the gene NR3C1. Furthermore, this assay endpoint can be referred to as a primary readout, because this assay has produced multiple assay endpoints where this one serves a reporter gene function. To generalize the intended target to other relatable targets, this assay endpoint is annotated to the nuclear receptor intended target family, where the subfamily is steroidal.
Human liver HepG2 cells are transiently transfected with multiple reporter transcription units (MRTUs) in 6-well plates using FuGene 6 reagent (Roche; 3 ml FuGene/1 mg DNA). The MRTU constructs are regulated by a cis-regulating element (promoter). […] A major difference between the CIS and TRANS system is that in CIS activities of endogenous TFs are measured, whereas the TRANS assay evaluates changes in activities of exogenous, chimeric NR-Gal4 proteins. […] At the end of 24 hour incubation, total RNA was isolated using TriZol reagent (Invitrogen). The isolated RNA is then reverse-transcribed using oligo(dT) primer and Mo-MLV reverse transcriptase (Invitrogen) with DNAse I (Ambion) treatment for 30 min. The one-tenth of the produced cDNA was amplified by PCR using Taq DNA polymerase (Invitrogen) and two reporter sequence-specific primers. The PCR products were fluorescently labeled by primer extension with 6-arboxyfluorescein (6-FAM) 5'-labeled reporter sequence-specific primer (2 min at 95 C, 20 s at 68 C and 10 min at 72 C) and these products were digested with 5U of HpaI (New England Biolabs) for 2h at 37 C. The fragments were purified using Qiaquick PCR columns (Qiagen), analyzed on an ABI 3130xL genetic analyzer (Applied Biosystems) with peak positions identified by using a set of X-rhodamine (ROX)-labeled MapMarker1000 molecular weight standards (BioVentures). The raw capillary electrophoresis data was processed using Attagraph software (Attagene).
In the case of `O=[N+]([O-])c1cc(C(F)(F)F)ccc1Cl`, the compound was classed as inactive.
Consider `CCCCC(CC)COCCC#N` (stereo not given), for which the result was inactive.
On to `OC[C@H]1O[C@H](O[C@]2(CCl)O[C@H](CCl)[C@@H](O)[C@@H]2O)[C@H](O)[C@@H](O)[C@H]1Cl`, for which the compound was classed as inactive.
On to `OCCOCCOCCOCCO`, for which the compound was called inactive.
Turning to `CCCCCCCCCCCCSC`, the compound was called inactive.
Turning to `C#C[C@]1(O)CC[C@H]2[C@@H]3CCC4=Cc5oncc5C[C@]4(C)[C@H]3CC[C@@]21C`, the compound was classed as inactive.
For `CCCCCCCCCCCCCC(=O)O`, the call was inactive.
Turning to `CCOc1ccccc1OCC`, the compound was called inactive.
Turning to `CC1(C)[C@H]2CC[C@]1(C)[C@H](O)C2`, the call was inactive.
As for `CCCCNC(=O)NS(=O)(=O)c1ccc(C)cc1`, the outcome was inactive.
For the compound `CC1COc2ccccc2N1C(=O)C(Cl)Cl` (stereo not given), the outcome was inactive.
On to `CC(=O)O[C@]1(C(C)=O)CC[C@H]2[C@@H]3C[C@H](C)C4=CC(=O)CC[C@]4(C)[C@H]3CC[C@@]21C`, for which the outcome was inactive.
Still for that read-out and setting: the value for `CCCC(C)C=O` (stereo not given) was “inactive”; that for `CCCCCCCCCOC(C)=O` was “inactive”.
Take `NC(=O)NC1NC(=O)NC1=O` (stereo not given): the compound was called inactive.
`CCCCCCCCCCCCCOS(=O)(=O)O`: the result was inactive.
For the compound `COc1ccc(O)cc1`, the outcome was inactive.
As for `Nc1cc(Cl)c(O)c(Cl)c1`, the result was inactive.
Regarding `C=C[Si](OCC)(OCC)OCC`, the call was inactive.
The same measure, in the same setting: the value for `OC1OC[C@@H](O)[C@H](O)[C@H]1O` (stereo not given in full) was “inactive”; that for `CCCc1ccccc1O` was “inactive”.
Same read-out and setting: the value for `CC1=CCC2C(C1)C2(C)C` (stereo not given) was “inactive”.
In the case of `CC(C)C1CCC(O)CC1` (stereo not given), the outcome was inactive.
Turning to `CC1CCC2CC1C2(C)C` (stereo not given), the compound was called inactive.
Consider `Cc1cccc(Nc2ccccc2C(=O)O)c1C`, for which the result was inactive.
Take `O=S(=O)(O)c1cccc2c(S(=O)(=O)O)cccc12`: the compound was called inactive.
As to `Nc1ccc(S(N)(=O)=O)cc1`, the result was inactive.
The same measure, in the same setting: the value for `C/C=C(\C)C(=O)OCc1ccccc1` was “inactive”.
As for `C[C@H]1C[C@H]2[C@@H]3CCC4=CC(=O)C=C[C@]4(C)[C@@]3(F)[C@@H](O)C[C@]2(C)[C@@]1(O)C(=O)COP(=O)(O)O`, the concentration at half-maximal activity (AC50) was 82.3 nM (active).
Consider `CCCCCCCCC=O`, for which the compound was classed as inactive.
On the same count and under the same terms, the value for `CCCCOCCOCCSC#N` was “inactive”.
As for `CN(C)CCOCCN(C)C`, the result was inactive.
As for `CC(=O)OCC=Cc1ccccc1`, the outcome was inactive.
Turning to `COc1cc2ncnc(Nc3cccc(Cl)c3)c2cc1OC`, the outcome was inactive.
On to `C=C(C)C(=O)NCCCN(C)C`, for which the outcome was inactive.
In the case of `Clc1ccc2c(c1)C(N1CCNCC1)=Nc1ccccc1O2`, the result was inactive.
As for `c1ccc2[nH]ccc2c1`, the outcome was inactive.
For the compound `Cc1ccccc1C=O`, the compound was called inactive.
Consider `CCCCCCOC(=O)CCCCC`, for which the outcome was inactive.
For `C=C(C)C(=O)O`, the result was inactive.
